The structures appear in SMILES notation. Unmarked numbers belong to inactive results. Records with an inconclusive call do not appear. The source made the active and inactive calls. Unless noted, calls follow the shape of the dose curve; as a rule, active = well fitted curve in the direction sought with a large enough effect in the repeat runs; inconclusive = weak or mixed curves; inactive = no such curve, though single readings can be large; an effect the other way counts as inactive or inconclusive.

The values that follow come from PubChem BioAssay (Tox21).

The nature of assay [1]: qHTS assay to identify small molecule agonists of the TGF-beta/Smad signaling pathway - cell viability counter screen (AID 1346829). Also: top concentration of the series differs between compounds; nearly all actives have a fitted effect of over 45% in size. Summed up: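 Compound-treated SBE-bla HEK 293T cells (5 hr, 37 C) were assessed for viability with CellTiter-Glo in parallel with the reporter read.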
Assay [2] in a line: qHTS assay to identify small molecule agonists of the TGF-beta/Smad signaling pathway (AID 1346859; active = well fitted activation curve with a large enough effect in the signal ratio in the repeat runs, not every such curve was filed as active; the % refers to the signal ratio; also: series mostly up to about 77 µM). Summed up:
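After overnight seeding, SBE-bla HEK 293T cells are dosed with compounds in DMSO and kept 5 hr at 37 C, 5% CO2. LiveBLAzer-type FRET substrate is then applied for 2 hr at room temperature.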

The target of assay [3] is Thyrotropin-releasing hormone receptor (Homo sapiens) (UniProt P34981). The assay can be described thus: qHTS assay to identify small molecule antagonists of the thyrotropin-releasing hormone receptor (TRHR) signaling pathway (AID 1346877; active = well fitted inhibition curve with a large enough effect in the repeat runs, not every such curve was filed as active; also: series mostly up to about 51 µM). Summed up:
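Antagonism is measured as suppression of the calcium response to 1 nM TRH in TRHR-HEK293 cells that have been dye-loaded for 2 h at 37 °C after overnight plating. Each compound is tested at 15 concentrations in triplicate.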

For assay [4] the target is unchanged. Briefly: qHTS assay to identify small molecule agonists of the thyrotropin-releasing hormone receptor (TRHR) signaling pathway (AID 1346891; calls by dose curve;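 also: HEK293 cells expressing TRHR with calcium dye readout; series mostly up to about 58 µM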). Summed up: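 Compounds were tested as agonists at 15 concentrations, in triplicate, on TRHR-Hek293 cells; calcium-sensitive dye fluorescence was recorded for 3 min following addition.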
The nature of assay [5]: Human pregnane X receptor (PXR) small molecule agonists, qHTS cell viability counter screen (AID 1346977). Also: nearly all actives have a fitted effect of over 50% in size. Summed up:
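Viability counter screen: CellTiter-Fluor signal in PXR-Luc HepG2 cells, 24hr compound exposure, 37C, 5% CO2.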

Assay [6] in a line: Caspase-3/7 induction in HepG2 cells by small molecules, qHTS assay (AID 1346978). Also: nearly all actives have a fitted effect of over 15% in size. Summed up:
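Wild-type HepG2 cells, 2,000/well, settled 5 hr at 37 C and 5% CO2, then compound-treated for 17 hr; caspase-3/7 activity read by luminescent Caspase-Glo 3/7 after 30 min at room temperature.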

The nature of assay [7]: Caspase-3/7 induction in HepG2 cells by small molecules, qHTS cell viability counter screen (AID 1346981). Also: nearly all actives have a fitted effect of over 30% in size. Also: potency is read from the fitted curve at half-maximal effect. Summed up:
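Cell viability is measured as a cytotoxicity counter screen alongside the Caspase-Glo 3/7 readout in identical wells. Wild-type HepG2 cells are treated with test compounds for 16 hr at 37 C before CellTiter-Fluor addition and a 1-hr incubation.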

For assay [8], the target named is Cytochrome P450 2C19 (Homo sapiens) (UniProt P33261). Briefly: Cytochrome P450 Family 2 Subfamily C Member 19 (CYP2C19) small molecule antagonists: luciferase reporter qHTS assay (AID 1671197). Also: nearly all actives have a fitted effect of over 65% in size. Also: potency is read from the fitted curve at half-maximal effect. Summed up:
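P450-Glo CYP2C19 screening system; proluciferin substrate; DMSO compound stocks; 10 min RT preincubation; NADPH regeneration, 1 h at 37C; luciferin detection reagent, 20 min RT; luminescence as RLU.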

Assay [9] has as its target Cytochrome P450 2C9 (Homo sapiens) (UniProt P11712). The assay can be described thus: Cytochrome P450 Family 2 Subfamily C Member 9 (CYP2C9) small molecule antagonists: luciferase reporter qHTS assay (AID 1671198). Also: nearly all actives have a fitted effect of over 50% in size. Also: potency is read from the fitted curve at half-maximal effect. Summed up: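 P450-Glo proluciferin substrate with CYP2C9 enzyme; 10 min RT preincubation, then NADPH regeneration 1 h at 37C; luciferin detection reagent 20 min RT, luminescence in relative luminescence units.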

The target of assay [10] is Cytochrome P450 1A2 (Homo sapiens) (UniProt P05177). Briefly: Cytochrome P450 Family 1 Subfamily A Member 2 (CYP1A2) small molecule antagonists: luciferase reporter qHTS assay (AID 1671199). Also: nearly all actives have a fitted effect of over 50% in size. Also: potency is read from the fitted curve at half-maximal effect. Summed up:
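Compounds were incubated with CYP1A2 and a luminogenic proluciferin substrate for 10 min at room temperature before the reaction was started with NADPH regeneration solution. After 1 h, detection reagent was added and light output, proportional to CYP activity, was recorded.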

Assay [11] addresses Voltage-gated inwardly rectifying potassium channel KCNH2 (Homo sapiens) (UniProt Q12809). The assay can be described thus: Human Ether-a-go-go-Related Gene (hERG) channel small molecule antagonists: fluorescence cell-based qHTS assay (AID 1671200).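 Also: hERG-expressing U2OS cells given a thallium stimulus after FluxOR II dye loading; series mostly up to about 77 µM; nearly all actives have a fitted effect of over 50% in size.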 Summed up:
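Thallium served as the potassium surrogate; its influx into dye-loaded U2OS cells carrying the channel was measured by fluorescence over 2 min.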

For assay [12], the target named is Cytochrome P450 3A4 (Homo sapiens) (UniProt P08684). The assay can be described thus: Cytochrome P450 Family 3 Subfamily A Member 4 (CYP3A4) small molecule antagonists: luciferase reporter qHTS assay (AID 1671201). Also: nearly all actives have a fitted effect of over 50% in size. Also: potency is read from the fitted curve at half-maximal effect. Summed up:
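Relative luminescence units after 20 min with luciferin detection reagent served as read-out. Beforehand, CYP3A4 turned over a proluciferin substrate for 1 h at room temperature with NADPH regeneration, following 10 min compound preincubation.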

Assay [13] is described as follows: Caspase-3/7 induction in CHO-K1 cells by small molecules, qHTS assay (AID 1346980). Also: nearly all actives have a fitted effect of over 15% in size. Summed up: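 Wild-type CHO-K1 cells exposed to compounds for 17hr at 37 C, 5% CO2. Caspase-3/7 activity then measured by Caspase-Glo 3/7 luminescence after 30min at room temperature.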
Assay [14] addresses Nuclear receptor subfamily 1 group I member 2 (Homo sapiens) (UniProt O75469). Briefly: Human pregnane X receptor (PXR) small molecule agonists, qHTS assay (AID 1346982). Also: nearly all actives have a fitted effect of over 35% in size. Also: potency is read from the fitted curve at half-maximal effect. Summed up:
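Cells: HepG2 stably carrying PXR-Luc. Medium held 5% charcoal-stripped FBS. Compounds in DMSO added after 5 hr plating, incubated 24 hr, then luminescence quantified with ONE-Glo.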

For assay [15], the target named is Cytochrome P450 2D6 (Homo sapiens) (UniProt P10635). Briefly: Cytochrome P450 Family 2 Subfamily D Member 6 (CYP2D6) small molecule antagonists: luciferase reporter qHTS assay (AID 1671196). Also: nearly all actives have a fitted effect of over 50% in size. Also: potency is read from the fitted curve at half-maximal effect. Summed up:
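Enzyme and proluciferin substrate were first combined with test chemical for 10 min at room temperature. Adding NADPH regeneration solution started a 1 h reaction, stopped with luciferin detection reagent and read by luminescence 20 min later.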

The nature of assay [16]: Caspase-3/7 induction in CHO-K1 cells by small molecules, qHTS cell viability counter screen (AID 1346979). Also: potency is read from the fitted curve at half-maximal effect; nearly all actives have a fitted effect of over 35% in size. Summed up:
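Viability readout by fluorescence (CellTiter-Fluor) on wild-type CHO-K1 cells exposed for 16hr at 37C and 5% CO2 to compounds delivered in DMSO; reagent incubated 1hr before reading.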

Nuclear receptor subfamily 1 group I member 2 (Homo sapiens), sequence (O75469 whole entry, looked up): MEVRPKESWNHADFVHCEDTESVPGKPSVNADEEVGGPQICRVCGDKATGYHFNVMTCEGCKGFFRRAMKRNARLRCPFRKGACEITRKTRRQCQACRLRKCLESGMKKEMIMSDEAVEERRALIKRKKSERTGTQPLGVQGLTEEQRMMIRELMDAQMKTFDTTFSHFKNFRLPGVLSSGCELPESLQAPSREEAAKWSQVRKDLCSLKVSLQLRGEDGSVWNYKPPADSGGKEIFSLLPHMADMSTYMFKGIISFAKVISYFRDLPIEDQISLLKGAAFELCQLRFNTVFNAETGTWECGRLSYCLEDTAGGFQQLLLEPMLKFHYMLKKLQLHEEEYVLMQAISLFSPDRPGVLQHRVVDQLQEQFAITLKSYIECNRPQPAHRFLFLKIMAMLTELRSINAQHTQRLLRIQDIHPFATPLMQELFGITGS
Cytochrome P450 1A2 (Homo sapiens), sequence (P05177 whole entry, looked up): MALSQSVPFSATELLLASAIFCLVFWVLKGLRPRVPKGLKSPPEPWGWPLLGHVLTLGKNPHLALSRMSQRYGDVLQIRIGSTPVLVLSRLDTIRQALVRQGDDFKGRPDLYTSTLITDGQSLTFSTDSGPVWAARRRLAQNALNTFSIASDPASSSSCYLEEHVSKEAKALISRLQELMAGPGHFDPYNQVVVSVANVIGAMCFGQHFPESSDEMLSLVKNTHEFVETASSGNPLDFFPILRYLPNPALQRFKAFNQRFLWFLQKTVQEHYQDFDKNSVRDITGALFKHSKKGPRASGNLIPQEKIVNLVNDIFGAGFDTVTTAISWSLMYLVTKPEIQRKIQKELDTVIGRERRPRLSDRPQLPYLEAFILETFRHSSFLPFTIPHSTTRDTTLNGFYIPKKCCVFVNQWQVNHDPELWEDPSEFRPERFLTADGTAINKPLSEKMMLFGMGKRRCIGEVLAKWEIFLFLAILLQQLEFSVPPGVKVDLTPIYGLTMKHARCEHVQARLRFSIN
Cytochrome P450 2C9 (Homo sapiens), sequence (P11712 whole entry, looked up): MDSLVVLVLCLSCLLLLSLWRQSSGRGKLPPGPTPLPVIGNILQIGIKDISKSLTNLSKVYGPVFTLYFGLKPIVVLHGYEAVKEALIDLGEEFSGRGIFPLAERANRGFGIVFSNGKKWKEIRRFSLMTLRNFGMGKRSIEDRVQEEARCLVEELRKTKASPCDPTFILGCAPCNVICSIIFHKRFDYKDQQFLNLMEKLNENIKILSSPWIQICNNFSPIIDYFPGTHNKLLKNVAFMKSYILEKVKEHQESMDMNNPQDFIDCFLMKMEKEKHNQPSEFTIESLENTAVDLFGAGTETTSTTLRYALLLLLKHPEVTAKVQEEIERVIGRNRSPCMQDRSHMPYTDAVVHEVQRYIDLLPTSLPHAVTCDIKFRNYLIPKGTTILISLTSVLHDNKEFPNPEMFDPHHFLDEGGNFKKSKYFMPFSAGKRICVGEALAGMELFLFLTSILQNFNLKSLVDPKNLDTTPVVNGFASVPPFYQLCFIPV
Cytochrome P450 3A4 (Homo sapiens), sequence (P08684 whole entry, looked up): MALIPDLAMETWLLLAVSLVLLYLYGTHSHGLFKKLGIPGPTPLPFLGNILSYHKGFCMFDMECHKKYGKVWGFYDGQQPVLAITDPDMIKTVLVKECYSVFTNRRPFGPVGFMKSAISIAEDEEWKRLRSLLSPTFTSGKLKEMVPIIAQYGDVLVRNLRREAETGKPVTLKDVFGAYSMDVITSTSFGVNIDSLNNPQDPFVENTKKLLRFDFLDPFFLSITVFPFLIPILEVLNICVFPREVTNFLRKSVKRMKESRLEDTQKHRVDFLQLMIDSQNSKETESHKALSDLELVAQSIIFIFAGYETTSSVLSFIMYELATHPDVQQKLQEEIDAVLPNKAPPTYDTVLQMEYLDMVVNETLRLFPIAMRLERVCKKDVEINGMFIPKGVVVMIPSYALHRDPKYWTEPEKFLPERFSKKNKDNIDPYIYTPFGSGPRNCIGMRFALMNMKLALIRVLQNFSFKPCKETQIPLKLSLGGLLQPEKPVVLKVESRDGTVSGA
Cytochrome P450 2C19 (Homo sapiens), sequence (P33261 whole entry, looked up): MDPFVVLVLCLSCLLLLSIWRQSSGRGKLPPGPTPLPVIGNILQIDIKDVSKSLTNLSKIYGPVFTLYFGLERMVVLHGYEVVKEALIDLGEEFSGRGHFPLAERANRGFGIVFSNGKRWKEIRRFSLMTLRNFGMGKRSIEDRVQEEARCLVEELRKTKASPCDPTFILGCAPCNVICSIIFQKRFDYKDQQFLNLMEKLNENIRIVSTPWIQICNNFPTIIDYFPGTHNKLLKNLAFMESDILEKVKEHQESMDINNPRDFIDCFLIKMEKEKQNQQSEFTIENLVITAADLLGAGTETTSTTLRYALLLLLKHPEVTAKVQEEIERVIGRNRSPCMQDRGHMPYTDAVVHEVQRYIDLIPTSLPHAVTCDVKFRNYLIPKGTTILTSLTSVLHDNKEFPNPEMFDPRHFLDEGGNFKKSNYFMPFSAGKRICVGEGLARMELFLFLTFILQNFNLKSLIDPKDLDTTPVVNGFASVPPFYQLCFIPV
Cytochrome P450 2D6 (Homo sapiens), sequence (P10635 whole entry, looked up): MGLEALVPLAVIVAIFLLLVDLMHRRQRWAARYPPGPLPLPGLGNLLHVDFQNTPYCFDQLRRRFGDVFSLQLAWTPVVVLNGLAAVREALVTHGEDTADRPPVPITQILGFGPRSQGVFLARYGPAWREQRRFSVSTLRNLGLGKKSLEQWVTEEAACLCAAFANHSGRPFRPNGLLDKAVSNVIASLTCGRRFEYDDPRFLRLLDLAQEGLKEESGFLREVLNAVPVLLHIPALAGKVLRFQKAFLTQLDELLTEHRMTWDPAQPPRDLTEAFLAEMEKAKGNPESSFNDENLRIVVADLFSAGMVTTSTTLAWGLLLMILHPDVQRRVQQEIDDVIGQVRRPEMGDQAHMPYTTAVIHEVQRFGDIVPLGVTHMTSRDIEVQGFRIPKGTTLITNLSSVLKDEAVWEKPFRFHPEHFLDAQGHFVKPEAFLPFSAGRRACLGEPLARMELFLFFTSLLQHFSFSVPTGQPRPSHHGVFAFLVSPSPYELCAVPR
Voltage-gated inwardly rectifying potassium channel KCNH2 (Homo sapiens), sequence (Q12809 whole entry, looked up): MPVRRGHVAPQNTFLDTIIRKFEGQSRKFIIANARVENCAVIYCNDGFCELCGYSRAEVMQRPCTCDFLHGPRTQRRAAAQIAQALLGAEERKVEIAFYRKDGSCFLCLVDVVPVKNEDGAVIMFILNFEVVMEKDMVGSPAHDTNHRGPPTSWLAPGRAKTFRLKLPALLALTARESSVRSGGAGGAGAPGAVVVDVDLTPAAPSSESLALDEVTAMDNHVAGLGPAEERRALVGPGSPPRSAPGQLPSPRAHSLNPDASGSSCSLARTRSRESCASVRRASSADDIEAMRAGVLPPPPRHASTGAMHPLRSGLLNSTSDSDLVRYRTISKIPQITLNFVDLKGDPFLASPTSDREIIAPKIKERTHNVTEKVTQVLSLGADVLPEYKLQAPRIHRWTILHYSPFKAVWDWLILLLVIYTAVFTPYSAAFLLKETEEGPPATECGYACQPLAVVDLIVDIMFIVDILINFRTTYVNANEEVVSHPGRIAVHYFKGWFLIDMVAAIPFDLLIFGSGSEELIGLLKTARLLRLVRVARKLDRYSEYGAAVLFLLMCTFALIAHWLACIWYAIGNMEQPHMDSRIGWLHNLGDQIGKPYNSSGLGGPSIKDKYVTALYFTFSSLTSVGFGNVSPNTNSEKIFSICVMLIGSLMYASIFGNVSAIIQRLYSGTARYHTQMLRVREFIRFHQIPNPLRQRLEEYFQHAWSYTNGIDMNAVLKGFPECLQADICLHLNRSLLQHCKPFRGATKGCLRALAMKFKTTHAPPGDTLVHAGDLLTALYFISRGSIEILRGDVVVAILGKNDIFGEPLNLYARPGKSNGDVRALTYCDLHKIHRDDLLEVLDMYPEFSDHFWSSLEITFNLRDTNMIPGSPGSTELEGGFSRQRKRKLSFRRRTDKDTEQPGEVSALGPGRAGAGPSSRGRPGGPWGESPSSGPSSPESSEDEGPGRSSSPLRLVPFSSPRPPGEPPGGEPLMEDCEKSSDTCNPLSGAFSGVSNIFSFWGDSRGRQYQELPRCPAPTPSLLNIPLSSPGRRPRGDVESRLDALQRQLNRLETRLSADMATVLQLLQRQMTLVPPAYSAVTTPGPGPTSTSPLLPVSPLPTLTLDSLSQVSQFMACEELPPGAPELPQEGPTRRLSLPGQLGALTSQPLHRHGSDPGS
Thyrotropin-releasing hormone receptor (Homo sapiens), sequence (P34981 whole entry, looked up): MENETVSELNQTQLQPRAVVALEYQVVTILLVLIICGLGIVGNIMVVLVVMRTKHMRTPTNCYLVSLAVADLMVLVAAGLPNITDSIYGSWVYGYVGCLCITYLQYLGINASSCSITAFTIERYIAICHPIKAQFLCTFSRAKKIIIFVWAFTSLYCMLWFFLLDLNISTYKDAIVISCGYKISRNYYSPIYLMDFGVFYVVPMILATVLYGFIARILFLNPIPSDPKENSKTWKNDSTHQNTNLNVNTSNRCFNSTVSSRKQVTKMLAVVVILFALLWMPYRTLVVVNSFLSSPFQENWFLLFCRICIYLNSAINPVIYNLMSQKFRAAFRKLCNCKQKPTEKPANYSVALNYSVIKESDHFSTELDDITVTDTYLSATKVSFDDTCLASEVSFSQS

In the case of `CCOC(=O)C(=O)c1csc(NC=O)n1`, the compound was classed as inactive in assay [1], in assay [2], in [3], in assay [4] and in [6]. For the same compound, the Potency entry in [5], in [7], in [8], in [9], in assay [11] and in assay [12] was “inactive” each time. Moreover, in assay [10], the Potency was 19.5 µM (active).
As for `CC(=O)N1CCN(c2ccc(O)cc2)CC1`, the compound was classed as inactive in assay [1], in assay [2], in assay [3], in assay [4], in [6] and in assay [13]. The Potency entry in assay [5], in assay [14] and in [11] was “inactive” in each case. In assay [10], the Potency is 24.5 µM (active).
`COc1ccc(OC)c(NC(=O)CC(C)=O)c1`: the result in assay [1], in [2], in [3], in assay [4] and in [6] was inactive. The Potency entry in assay [5], in assay [7] and in assay [11] was “inactive” each time. For the same compound, the Potency in [14] was 54.5 µM (active); in assay [15], 31.7 µM (active); in assay [8], 15.9 µM (active); in assay [9], 31.7 µM (active); in assay [10], 15.9 µM (active); in [12], 22.4 µM (active).
In the case of `Nc1nc(=O)n([C@@H]2O[C@H](CO)[C@@H](O)[C@@H]2F)cc1I`, the compound was classed as inactive in assay [1], in [2], in assay [3], in [4], in [6] and in [13]. In addition, the Potency result in assay [5], in assay [7], in assay [14], in assay [15], in assay [8] and in assay [9] was “inactive” in each case. For the same compound, the Potency result in assay [10] and in assay [11] was “inactive” throughout.
For `CC(=O)OC(C)c1ccccc1` (centres undefined), the compound was called inactive in assay [1], in [2], in assay [3], in assay [4], in [6] and in assay [13]. The Potency entry in assay [5], in assay [7], in [14], in assay [15], in assay [8] and in assay [9] was “inactive” in each case. Moreover, the Potency entry in assay [10], in assay [11] and in assay [12] was “inactive” in each case.
For the compound `CC1=NN(c2ccc(S(=O)(=O)O)cc2)C(=O)C1N=Nc1ccccc1` (centres undefined), the call in assay [1], in assay [2], in assay [3], in assay [4], in assay [6] and in assay [13] was inactive. The values for the Potency in assay [16] and in assay [7] were 48.6 µM (active) and 61.1 µM (active), respectively. Moreover, the Potency result in assay [14], in assay [15], in assay [8], in assay [10], in assay [11] and in [12] was “inactive” each time.
In the case of `CC(C)C(=O)Nc1cccc(C(F)(F)F)c1`, the call in assay [1], in assay [2], in assay [3], in [4], in assay [6] and in [13] was inactive. The Potency entry in assay [5], in assay [7], in assay [15], in assay [8], in assay [9] and in assay [11] was “inactive” each time. Further, in assay [12], the Potency result is “inactive”. For the same compound, the Potency in [10] was 7.76 µM (active).
Consider `SCCSCCS`, for which the compound was called inactive in assay [1], in assay [2], in [3], in assay [4], in assay [6] and in assay [13]. The Potency entry in [5], in assay [7], in [15], in assay [8], in assay [10] and in [11] was “inactive” each time.
Consider `CCCCC(CC)COC(=O)c1ccccc1` (centres undefined), for which the compound was classed as inactive in [1], in assay [2], in assay [3], in [4], in assay [6] and in assay [13]. Moreover, the Potency entry in [5], in assay [7], in [14], in assay [15], in assay [8] and in [11] was “inactive” in each case. Further, the Potency result in assay [12] was “inactive”. In addition, in [10], the Potency was 28.3 µM (active).
